Data published in PubChem BioAssay.
Active and inactive are the calls of the source.

Assays:
[1] = tested on: Plasmodium falciparum Sir2 (PF13_0152, Sir2A); assay: pfSir2 binders on small-molecule microarrays, primary screen, biochemical, small-molecule microarray, 635 nm fluorescence (AID 1098); conditions: small-molecule microarray binding, fluorescence 635 nm; higher = more signal;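 also: score merges spot fluorescence intensity with its signal-to-noise ratio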
[2] = small-molecule microarray binders of probe aDKK1, primary screen, biochemical, biotinylated probe, 635/667 nm fluorescence (AID 1099); conditions: higher = more signal;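 also: score merges 667nm spot fluorescence with signal to noise across triplicate slides; reference of the scale not given here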
[3] = small-molecule microarray binders of probe aCHRDL2, primary screen, biochemical, biotinylated probe, 635/667 nm fluorescence (AID 1100); conditions: higher = more signal
[4] = splicing luciferase reporter signal modulators, primary screen, spliceosome inhibition project, cell-based, HEK293, splice +/- reporter (AID 1101); conditions: luminescence, 24 h, higher = more signal, called active from +8 up or from −8 down;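 also: HEK293 cells carrying a splicing-competent luciferase reporter gene; test concentration not given here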
[5] = target: Fibroblast growth factor 10 (Homo sapiens) (UniProt O15520); assay: FGF10 binders on small-molecule microarrays, primary screen, biochemical, small-molecule microarray, 635 nm fluorescence (AID 1102); conditions: FGF10 binding, fluorescence 635 nm, higher = more signal
[6] = tested on: glycogen synthase kinase-3 (GSK3A per assay name; protocol says GSK3B); assay: GSK3 binders on small-molecule microarrays, primary screen, biochemical, small-molecule microarray, 635 nm fluorescence, GSK3A (AID 1103); conditions: small-molecule microarray binding, fluorescence 635 nm; higher = more signal; also: the record names both GSK3A and GSK3B
[7] = target: Epidermal growth factor receptor (Homo sapiens) (UniProt P00533); assay: EGFR binders on small-molecule microarrays, primary screen, biochemical, small-molecule microarray, 635 nm fluorescence (AID 1104); conditions: EGFR binding, higher = more signal;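 also: score merges 667 nm emission intensity with spot signal to noise over triplicate slides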
[8] = target: Follistatin-related protein 3 (Homo sapiens) (UniProt O95633); assay: FSTL3 binders on small-molecule microarrays, primary screen, biochemical, small-molecule microarray, 635 nm fluorescence (AID 1105); conditions: FSTL3 binding, higher = more signal;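 also: score merges emission near 667 nm and signal to noise per printed spot across three slides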
[9] = target: Dickkopf-related protein 1 (Homo sapiens) (UniProt O94907); assay: DKK1 binders on small-molecule microarrays, primary screen, biochemical, small-molecule microarray, 635 nm fluorescence scan (AID 1106); conditions: DKK1 binding, higher = more signal;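 also: score merges emission near 667 nm with signal to noise over three replicate slides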
[10] = tested on: Inhibin beta A chain (activin A); assay: INHBA (activin A) binders on microarrays, primary screen, biochemical, small-molecule microarray, 635 nm fluorescence scan (AID 1107); conditions: small-molecule microarray binding, higher = more signal;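 also: mouse activin A protein probed at 4.33 µg/mL on printed slides; score merges bound-protein fluorescence near 667 nm with spot signal-to-noise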

Chain of Dickkopf-related protein 1 (Homo sapiens) (O94907 whole entry, looked up): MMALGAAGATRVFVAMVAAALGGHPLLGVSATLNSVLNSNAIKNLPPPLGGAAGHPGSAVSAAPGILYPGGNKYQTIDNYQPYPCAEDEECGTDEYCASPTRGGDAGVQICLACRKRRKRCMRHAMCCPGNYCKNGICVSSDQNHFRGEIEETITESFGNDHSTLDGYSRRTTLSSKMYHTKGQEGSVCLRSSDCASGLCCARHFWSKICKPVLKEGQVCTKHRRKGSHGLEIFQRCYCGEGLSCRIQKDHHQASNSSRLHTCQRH
Chain of Fibroblast growth factor 10 (Homo sapiens) (O15520 whole entry, looked up): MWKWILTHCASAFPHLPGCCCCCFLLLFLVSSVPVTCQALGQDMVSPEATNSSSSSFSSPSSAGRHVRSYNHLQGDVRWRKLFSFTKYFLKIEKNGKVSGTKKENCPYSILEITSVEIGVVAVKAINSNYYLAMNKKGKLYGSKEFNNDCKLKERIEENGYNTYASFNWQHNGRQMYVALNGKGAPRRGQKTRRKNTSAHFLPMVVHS
Chain of Epidermal growth factor receptor (Homo sapiens) (P00533 whole entry, looked up): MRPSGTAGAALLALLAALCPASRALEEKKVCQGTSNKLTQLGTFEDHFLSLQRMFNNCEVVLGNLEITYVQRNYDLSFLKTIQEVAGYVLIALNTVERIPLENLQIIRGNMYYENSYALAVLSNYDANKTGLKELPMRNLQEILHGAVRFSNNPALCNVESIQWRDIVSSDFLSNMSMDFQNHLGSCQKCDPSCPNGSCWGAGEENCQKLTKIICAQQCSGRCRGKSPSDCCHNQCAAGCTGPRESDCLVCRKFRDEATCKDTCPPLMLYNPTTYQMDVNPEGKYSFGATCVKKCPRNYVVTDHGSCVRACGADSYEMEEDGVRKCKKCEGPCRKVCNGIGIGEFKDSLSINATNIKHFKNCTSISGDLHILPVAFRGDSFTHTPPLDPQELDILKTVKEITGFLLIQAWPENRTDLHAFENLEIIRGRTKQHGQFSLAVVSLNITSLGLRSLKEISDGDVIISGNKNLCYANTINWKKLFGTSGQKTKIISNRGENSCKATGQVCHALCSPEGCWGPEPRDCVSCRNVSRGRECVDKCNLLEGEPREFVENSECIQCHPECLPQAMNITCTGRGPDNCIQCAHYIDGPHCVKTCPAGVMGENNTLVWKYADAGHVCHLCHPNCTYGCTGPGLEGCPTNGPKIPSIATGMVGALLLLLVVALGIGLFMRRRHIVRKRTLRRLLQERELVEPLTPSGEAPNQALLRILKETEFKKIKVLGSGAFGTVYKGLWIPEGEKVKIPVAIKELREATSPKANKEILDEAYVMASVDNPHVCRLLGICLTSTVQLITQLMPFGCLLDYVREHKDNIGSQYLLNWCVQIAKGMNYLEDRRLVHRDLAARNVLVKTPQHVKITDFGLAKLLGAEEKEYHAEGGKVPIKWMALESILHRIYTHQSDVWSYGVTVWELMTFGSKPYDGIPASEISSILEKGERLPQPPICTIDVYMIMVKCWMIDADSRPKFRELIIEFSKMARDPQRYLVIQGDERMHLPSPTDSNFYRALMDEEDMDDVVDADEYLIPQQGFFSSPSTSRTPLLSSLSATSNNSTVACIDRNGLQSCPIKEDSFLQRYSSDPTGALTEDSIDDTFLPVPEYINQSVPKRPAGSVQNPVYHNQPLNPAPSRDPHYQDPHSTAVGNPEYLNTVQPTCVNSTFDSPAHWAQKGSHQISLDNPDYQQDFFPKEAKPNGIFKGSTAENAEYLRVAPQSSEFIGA
Chain of Follistatin-related protein 3 (Homo sapiens) (O95633 whole entry, looked up): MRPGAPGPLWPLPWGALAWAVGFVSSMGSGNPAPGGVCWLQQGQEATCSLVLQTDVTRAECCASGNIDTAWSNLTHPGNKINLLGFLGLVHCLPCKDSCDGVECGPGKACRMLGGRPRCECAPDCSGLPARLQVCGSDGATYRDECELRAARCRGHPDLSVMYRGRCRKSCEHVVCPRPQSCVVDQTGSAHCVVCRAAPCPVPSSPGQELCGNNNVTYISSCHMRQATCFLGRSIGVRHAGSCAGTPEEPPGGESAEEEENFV

SMILES	composite z-score [1]	composite z-score [2]	composite z-score [3]	z-score [4]	composite z-score [5]	composite z-score [6]	composite z-score [7]	composite z-score [8]	composite z-score [9]	composite z-score [10]
CCc1cc2c(nc1CC)CCN(CCC(C)=NOC[C@@H](C)[C@H](OCc1ccccc1)C(C)C)C2	-0.482	-0.375	-0.244	-1.3 (inactive)	-1.58	-1.04	-0.812	-1.28	-1.06	-0.187
COc1cccc([C@H](O)Cn2cc(-c3ccc(CON=C(C)C)cc3)nn2)c1	-0.548	-0.122	-0.0514	0.62 (inactive)	0.155	-0.559	-0.392	-0.549	-0.115	0.575
CCN1C(=O)[C@H]2[C@H]3[C@H](O)[C@H](O)CC(=NO[C@@H]4O[C@H](CO)[C@@H](O)[C@H](O)[C@H]4O)[C@H]3CC[C@H]2C1=O	0.0675	-0.219	-0.447	-0.0478 (inactive)	0.456	0.342	0.933	0.619	0.611	0.182
O=C1C2=CC[C@H]3C(=O)N(Cc4ccccc4)C(=O)[C@H]3[C@H]2[C@H](O)[C@@H]2O[C@H]12	1.47	-0.211	-0.417	6.91 (inactive)	0.0121	-0.569	0.41	-0.1	0.245	-0.0664
CO[C@@H]1COC(=O)[C@H](COCc2ccccc2)NC(=O)CC=C[C@@H](C)[C@H](OC)COC(=O)[C@@H](C)NC(=O)CC=C[C@H]1C	1.57	-0.556	-0.97	0.0772 (inactive)	0.0278	-0.314	0.378	0.754	1.16	1.84
CCOC(=O)[C@H](CC(C)C)NC(=O)CCC1CC(OC(=O)NCc2ccc3c(c2)OCO3)CC2(CCCC(COC(=O)NCCc3ccccc3OC)O2)O1 (stereo not given in full)	0.608	-0.0877	-0.497	0.0955 (inactive)	0.533	1.27	0.461	1.01	0.434	-0.344
COCOc1ccc(Br)cc1C(=O)C=Cc1ccc2c(c1)OCO2	-0.0162	-0.304	-0.662	-0.838 (inactive)	0.59	-0.207	0.524	0.679	0.665	1.22
COC(=O)CC=C[C@@H](C)[C@@H](C=NOC[C@@H](O)[C@H]1O[C@@H]2OC(C)(C)O[C@@H]2[C@H]1O)OC	0.42	-0.0276	-0.673	-0.123 (inactive)	0.247	0.589	0.496	0.115	0.56	-0.16
COC(=O)C1=C(C)N(Cc2ccccc2)C2=C3C(=O)OCC[C@@H]3[C@@](O)(C(=O)OC)C(=O)N2[C@@H]1c1ccccc1	0.126	-0.117	-0.538	-0.403 (inactive)	0.325	0.51	0.526	0.495	0.563	0.312
CCOC(=O)[C@H](Cc1ccccc1)NC(=O)CCC1CC(OC(=O)NCc2ccc3c(c2)OCO3)CC2(CCCC(COC(=O)NCCOC)O2)O1 (stereo not given in full)	0.857	-0.219	-0.49	-0.991 (inactive)	1.28	1.2	0.584	1.01	0.437	-0.169
COc1ccc(OC[C@H]2CN3[C@@H](CC[C@@H](C)[C@@H]3c3ccc(Br)cc3)C(=O)O2)cc1	0.233	-0.278	-0.345	-0.319 (inactive)	0.0848	0.16	0.204	0.142	0.344	0.607
CC(=O)OC[C@H]1O[C@H](CCON=C(C)C)C=C[C@@H]1OC(C)=O	0.475	-0.22	0.116	0.384 (inactive)	-0.0068	-0.329	0.187	0.296	0.41	1.12
COC(=O)[C@H](Cc1ccccc1)NC(=O)[C@@H](C)CO	-0.535	0.629	0.389	-1.36 (inactive)	0.477	0.0595	0.651	1.03	0.671	1.1
CC(C)C(=O)N[C@H]1CCCN1C(=O)C=Cc1ccccc1	0.0571	-0.0477	-0.43	0.539 (inactive)	1.07	0.823	0.43	0.722	0.634	0.0551
CCOC(=O)CCN1C(=O)[C@H]2[C@H]3[C@H](O)[C@H](O)CC(=O)[C@@H]3CC[C@H]2C1=O	0.414	-0.0674	-0.834	0.283 (inactive)	1.1	0.917	0.591	1.15	0.935	-0.37
COC(=O)CC=C[C@@H](C)[C@@H](C=NOC[C@@H](C)[C@H](OCc1ccccc1)C(C)C)OC	0.161	-0.325	-0.208	-0.201 (inactive)	0.286	0.103	0.146	0.102	0.426	-0.283
C=CC[C@@H]1C=C[C@H](ON=C2C[C@@H](O)[C@@H](O)[C@@H]3[C@@H]4C(=O)N(CC)C(=O)[C@@H]4CC[C@@H]23)[C@@H](CO)O1	-0.487	-0.428	-0.562	-1.2 (inactive)	0.156	-0.653	-0.0239	-0.339	0.106	0.535
